# Read-outs that look alike come from different tables or passages of the source.
# Columns and labels:
# Design in all cases: species or system human, MV4-11 + K-562 + COLO205 + SK-N-BE2 + OVCAR-8
# ERBB3 = details: read-out: apparent Kd; compound concentrations: 100 nM and 1000 nM (sheet 'Samples'), CATDS: 6.7979180467830594E-2; n = 1
# FYN = details: read-out: apparent Kd; compound concentrations: 100 nM and 1000 nM (sheet 'Samples'), CATDS: 0.114580255038188; n = 1
# HCK = details: read-out: apparent Kd, compound concentrations: 100 nM and 1000 nM (sheet 'Samples'), n = 1
# LCK = details: read-out: apparent Kd, compound concentrations: 100 nM and 1000 nM (sheet 'Samples'), n = 1
# LYN = details: read-out: apparent Kd, compound concentrations: 100 nM and 1000 nM (sheet 'Samples'), n = 1
# MAP2K5 = details: read-out: apparent Kd, n = 1
# RIPK2 = details: read-out: apparent Kd, n = 1
# RIPK3 = details: read-out: apparent Kd; compound concentrations: 100 nM and 1000 nM (sheet 'Samples'), CATDS: 6.5605703607897303E-2; n = 1
# SRC = details: read-out: apparent Kd; compound concentrations: 100 nM and 1000 nM (sheet 'Samples'), CATDS: 0.138583252116979; n = 1
# YES1 = details: read-out: apparent Kd, n = 1
# FECH = details: read-out: apparent Kd, n = 1
# FLT3 = details: read-out: apparent Kd, compound concentrations: 100 nM and 1000 nM (sheet 'Samples'), n = 1
# MELK = details: read-out: apparent Kd; compound concentrations: 100 nM and 1000 nM (sheet 'Samples'), CATDS: 0.102611877302843; n = 1
# MERTK = details: read-out: apparent Kd; compound concentrations: 100 nM and 1000 nM (sheet 'Samples'), CATDS: 0.11247191939654499; n = 1
# PDGFRB = details: read-out: apparent Kd; compound concentrations: 100 nM and 1000 nM (sheet 'Samples'), CATDS: 0.104628993679762; n = 1
# RET = details: read-out: apparent Kd, compound concentrations: 100 nM and 1000 nM (sheet 'Samples'), n = 1
# SIK2 = details: read-out: apparent Kd; compound concentrations: 100 nM and 1000 nM (sheet 'Samples'), CATDS: 0.136273413737004; n = 1
# IARS = details: read-out: apparent Kd; compound concentrations:100 nM and 1000 nM (sheet 'Samples'); n = 1
# NQO1 = details: read-out: apparent Kd; compound concentrations:100 nM and 1000 nM (sheet 'Samples'); n = 1
# PIK3CD = details: read-out: apparent Kd; compound concentrations:100 nM and 1000 nM (sheet 'Samples'); n = 1
# PLK1 = details: read-out: apparent Kd, n = 1
# EGFR = details: read-out: apparent Kd, n = 1
# EIF5B = details: read-out: apparent Kd; compound concentrations: 100 nM and 1000 nM (sheet 'Samples'), CATDS: 0.290212668862731; n = 1
# FN3K = details: read-out: apparent Kd; compound concentrations: 100 nM and 1000 nM (sheet 'Samples'), CATDS: 0.30544658046652101; n = 1
# ROCK1 = details: read-out: apparent Kd; compound concentrations: 100 nM and 1000 nM (sheet 'Samples'), CATDS: 0.35168740775253199; n = 1
# ROCK2 = details: read-out: apparent Kd; compound concentrations: 100 nM and 1000 nM (sheet 'Samples'), CATDS: 0.34690050634706199; n = 1
# FLT4 = details: read-out: apparent Kd; compound concentrations: 100 nM and 1000 nM (sheet 'Samples'), CATDS: 0.55988503208503904; n = 1
# NQO2 = details: read-out: apparent Kd; compound concentrations: 100 nM and 1000 nM (sheet 'Samples'), CATDS: 0.45168770198248398; n = 1
# MYLK3 = details: read-out: apparent Kd; compound concentrations: 100 nM and 1000 nM (sheet 'Samples'), CATDS: 0.63148030600185001; n = 1
# TNIK = details: read-out: apparent Kd; compound concentrations: 100 nM and 1000 nM (sheet 'Samples'), CATDS: 0.21425546336559301; n = 1
# TTK = details: read-out: apparent Kd; compound concentrations: 100 nM and 1000 nM (sheet 'Samples'), CATDS: 0.19017518811714801; n = 1
# FRK = details: read-out: apparent Kd; compound concentrations: 100 nM and 1000 nM (sheet 'Samples'), CATDS: 0.227181560235134; n = 1
# TNK2 = details: read-out: apparent Kd; compound concentrations: 100 nM and 1000 nM (sheet 'Samples'), CATDS: 0.21718962243178; n = 1
# [1] = compound concentrations:100 nM and 1000 nM (sheet 'Samples')
# [2] = compound concentrations: 100 nM and 1000 nM (sheet 'Samples'), CATDS: 1
compound,measurement,setting,value
O=C(NCCCN1CCOCC1)c1cccc(Nc2nccc(Nc3ccc(Oc4ccccc4)cc3)n2)c1 [GW663929X],potency estimated from few doses,ERBB3,1550 nM
same,potency estimated from few doses,FYN,343 nM
same,potency estimated from few doses,HCK; CATDS: 0.242489240886436,96.7 nM
same,potency estimated from few doses,LCK; CATDS: 0.10096254508192699,455 nM
same,potency estimated from few doses,LYN; CATDS: 8.32238060167768E-2,756 nM
same,potency estimated from few doses,"MAP2K5; compound concentrations: 100 nM and 1000 nM (sheet 'Samples'), CATDS: 7.7428617985082396E-2",947 nM
same,potency estimated from few doses,"RIPK2; compound concentrations: 100 nM and 1000 nM (sheet 'Samples'), CATDS: 0.16454989385531299",175 nM
same,potency estimated from few doses,RIPK3,1820 nM
same,potency estimated from few doses,SRC,236 nM
same,potency estimated from few doses,"YES1; compound concentrations: 100 nM and 1000 nM (sheet 'Samples'), CATDS: 0.11029012837176901",373 nM
COc1cc2c(cc1OC)C(=C(Nc1ccccc1)c1cccc(CN)c1)C(=O)N2 [BIBF0846CL],potency estimated from few doses,"FECH; compound concentrations: 100 nM and 1000 nM (sheet 'Samples'), CATDS: 0.35888442724353598",62.1 nM
same,potency estimated from few doses,FLT3; CATDS: 0.119493571435742,829 nM
same,potency estimated from few doses,MELK,1410 nM
same,potency estimated from few doses,MERTK,1010 nM
same,potency estimated from few doses,PDGFRB,1310 nM
same,potency estimated from few doses,RET; CATDS: 0.43241388330783698,45.3 nM
same,potency estimated from few doses,SIK2,560 nM
COc1cc2ncn(-c3cc(OCc4ccc(S(C)(=O)=O)cc4)c(C(N)=O)s3)c2cc1OC [GW869979X],potency estimated from few doses,FECH; [1],2080 nM
same,potency estimated from few doses,IARS,2020 nM
same,potency estimated from few doses,NQO1,2010 nM
same,potency estimated from few doses,PIK3CD,120 nM
same,potency estimated from few doses,PLK1; [1],1110 nM
Fc1cccc(COc2ccc(Nc3ncnc4sc(-c5ccc[nH]5)cc34)cc2Cl)c1 [GW707818B],potency estimated from few doses,EGFR; [2],1030 nM
Nc1ccc(C#Cc2cncnc2Nc2ccc(OCc3cccc(F)c3)c(Cl)c2)cc1 [GW659893X],potency estimated from few doses,EGFR; [2],404 nM
COc1cc2ncnc(Nc3ccc(C)c(O)c3)c2cc1OC.Cl [GW410563A],potency estimated from few doses,"EGFR; compound concentrations: 100 nM and 1000 nM (sheet 'Samples'), CATDS: 0.29565759118255602",439 nM
same,potency estimated from few doses,RET; CATDS: 0.33989373739411199,326 nM
same,potency estimated from few doses,"RIPK2; compound concentrations: 100 nM and 1000 nM (sheet 'Samples'), CATDS: 0.37374612171419203",272 nM
COc1ccc(COc2cc(-n3cnc4ccccc43)sc2C(N)=O)cc1 [GSK1024304A],potency estimated from few doses,EIF5B,1710 nM
same,potency estimated from few doses,"FECH; compound concentrations: 100 nM and 1000 nM (sheet 'Samples'), CATDS: 0.34999062122036301",1150 nM
same,potency estimated from few doses,"PLK1; compound concentrations: 100 nM and 1000 nM (sheet 'Samples'), CATDS: 0.37077800289250101",1030 nM
COc1cc2ncnc(Nc3ccc4c(cnn4Cc4ccccc4)c3)c2cc1OC.Cl [GW282449A],potency estimated from few doses,EGFR; [1],1.29 nM
same,potency estimated from few doses,MAP2K5; [1],1120 nM
same,potency estimated from few doses,RIPK2; [1],210 nM
same,potency estimated from few doses,YES1; [1],1110 nM
NS(=O)(=O)c1cccc(N/C=C2\C(=O)Nc3ccc(S(=O)(=O)Cc4c(Cl)cccc4Cl)cc32)c1 [GSK398099A],potency estimated from few doses,FN3K,2240 nM
same,potency estimated from few doses,ROCK1,1680 nM
same,potency estimated from few doses,ROCK2,1720 nM
CN1C(=O)C(c2c[nH]c3ccccc23)=C(c2c[nH]c3ccccc23)C1=O [RO0316045-000],potency estimated from few doses,FLT4,1370 nM
same,potency estimated from few doses,NQO2,2110 nM
O=C1Nc2ccccc2/C1=C/Nc1ccc(-n2cncn2)cc1 [GW301789X],potency estimated from few doses,FLT3; CATDS: 0.22267825375754199,1370 nM
same,potency estimated from few doses,MYLK3,176 nM
same,potency estimated from few doses,TNIK,1520 nM
same,potency estimated from few doses,TTK,2180 nM
Cc1ccc(C(=O)Nc2ccc(Nc3ccnc4cc(-c5ccccn5)ccc34)cc2O)cc1.Cl [GW440146A],potency estimated from few doses,FRK,250 nM
same,potency estimated from few doses,HCK; CATDS: 0.17687822419951399,398 nM
same,potency estimated from few doses,LCK; CATDS: 0.18982268752043399,346 nM
same,potency estimated from few doses,LYN; CATDS: 0.140123988269205,686 nM
same,potency estimated from few doses,"MAP2K5; compound concentrations: 100 nM and 1000 nM (sheet 'Samples'), CATDS: 0.111910092443395",1450 nM
same,potency estimated from few doses,TNK2,270 nM
Cl.N#Cc1cccc(Nc2ncc(-c3ccccc3)o2)c1 [GW627834A],potency estimated from few doses,FLT3; CATDS: 1,344 nM
